Source: PubChem BioAssay (NCATS)
Results filed as inconclusive are left out. Unmarked numbers belong to inactive results. The source made the active and inactive calls. The call rests on the fitted dose curve; in most records, active means well fitted inhibition curve with a large enough effect; inconclusive means small, poorly fitted or top-dose-only effect; inactive means flat fitted curve, though single readings scatter.

These compounds were tested on P93_24 (assay: qHTS profiling for inhibitors of Plasmodium falciparum proliferation (AID 504749; further: nearly all actives have a fitted effect of over 60% in size;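 on activity, negative = inhibition: 0% = DMSO vehicle and full inhibition = artemisinin control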)). Settings: P. falciparum in erythrocytes, SYBR Green DNA, 72 h; series mostly up to 28.7 µM; activity, negative = inhibition: at the top concentration.
Procedure, shortened: (§1)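 In a 72 h erythrocytic culture (37 C, humidified, 5% CO2) at 2.5% hematocrit and 0.3% starting parasitemia, compounds were tested; SYBR Green I in detergent lysis buffer stained parasite DNA overnight.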
Potency means the concentration at half of the fitted maximal effect.

Row | SMILES | activity, negative = inhibition | Potency
1 | C[C@](N)(Cc1ccc(O)cc1)C(=O)O | 14.9% | 
2 | OCCN1CCN(CCCN2c3ccccc3Sc3ccc(Cl)cc32)CC1 |  | 2.24 µM (active)
3 | CSc1ccc2c(c1)N(CCC1CCCCN1C)c1ccccc1S2 (configuration not stated) |  | 11.2 µM (active)
4 | NC(=O)N/N=C/c1ccc([N+](=O)[O-])o1 |  | 8.91 µM (active)
5 | CCN(CC)CCSC(=O)C(c1ccccc1)c1ccccc1 |  | inactive
6 | CCN(CC)CCNC(=O)c1c(C)[nH]c(/C=C2\C(=O)Nc3ccc(F)cc32)c1C |  | 6.31 µM (active)
7 | CC1=C(CC(=O)O)c2cc(F)ccc2/C1=C\c1ccc(S(C)=O)cc1 (configuration not stated) | -6.87% | 
8 | COCCOC(=O)C1=C(C)NC(C)=C(C(=O)OC/C=C/c2ccccc2)C1c1cccc([N+](=O)[O-])c1 (configuration not stated) |  | 11.2 µM (active)
9 | CSc1ccc2c(c1)C(N1CCN(C)CC1)Cc1ccccc1S2 (configuration not stated) |  | 11.2 µM (active)
10 | C=Cc1c(C)c2cc3[nH]c(cc4nc(cc5nc(cc1[nH]2)C(C)=C5CCC(=O)O)C(CCC(=O)O)=C4C)c(C)c3C=C | -0.94% | 
11 | [Cl][In]([Cl])[Cl] |  | 10 µM (active)
12 | COC(=O)C1=C(C)NC(C)=C(C(=O)OC)C1c1ccccc1[N+](=O)[O-] | -25.5% | 
13 | CC1=C(/C=C/C(C)=C/C=C/C(C)=C/C(=O)O)C(C)(C)CCC1 | -3.83% | 
14 | CCCCN(CCCC)CC(O)c1cc(Cl)cc2c1-c1ccc(Cl)cc1/C2=C/c1ccc(Cl)cc1 (configuration not stated) |  | 0.0126 µM (active)
15 | CC(=O)Oc1ccc(C2(c3ccc(OC(C)=O)cc3)C(=O)Nc3ccccc32)cc1 |  | inactive
16 | Cc1c(O)cccc1C(=O)N[C@@H](CSc1ccccc1)[C@H](O)CN1C[C@H]2CCCC[C@H]2C[C@H]1C(=O)NC(C)(C)C |  | 8.91 µM (active)
17 | O=C1NC(=O)[C@@]2(CCOc3ccc(F)cc32)N1 | -0.953% | 

These compounds were tested on P94_40 in the same assay as above. Settings: P. falciparum in erythrocytes, SYBR Green DNA, 72 h; series mostly up to 28.7 µM; activity, negative = inhibition: at the top concentration.
Procedure, shortened: as §1

Row | SMILES | activity, negative = inhibition | Potency
18 | C[C@](N)(Cc1ccc(O)cc1)C(=O)O | 13.8% | 
19 | CC(=O)c1ccc2c(c1)N(CCCN(C)C)c1ccccc1S2 | -10.1% [at 12.8 µM] | 
20 | CSc1ccc2c(c1)N(CCC1CCCCN1C)c1ccccc1S2 (configuration not stated) |  | 7.08 µM (active)
21 | CCCn1cnc2c1c(=O)n(CCCCC(C)=O)c(=O)n2C | 5.46% | 
22 | CCN(CC)CCSC(=O)C(c1ccccc1)c1ccccc1 |  | inactive
23 | CCN(CC)CCNC(=O)c1c(C)[nH]c(/C=C2\C(=O)Nc3ccc(F)cc32)c1C |  | 7.94 µM (active)
24 | CC1=C(CC(=O)O)c2cc(F)ccc2/C1=C\c1ccc(S(C)=O)cc1 (configuration not stated) | 5.72% | 
25 | CC(CN1c2ccccc2Sc2ccccc21)N(C)C (configuration not stated) | 29.6% | 
26 | C=Cc1c(C)c2cc3[nH]c(cc4nc(cc5nc(cc1[nH]2)C(C)=C5CCC(=O)O)C(CCC(=O)O)=C4C)c(C)c3C=C | 1.8% | 
27 | CN(C)CCN(Cc1ccccc1)c1ccccn1 | -19.2% | 
28 | OCc1cc(C(O)CNCCCCCCOCCCCc2ccccc2)ccc1O (configuration not stated) | -19.6% | 
29 | COC(=O)C1=C(C)NC(C)=C(C(=O)OC)C1c1ccccc1[N+](=O)[O-] | -13% | 
30 | CC1=C(/C=C/C(C)=C/C=C/C(C)=C/C(=O)O)C(C)(C)CCC1 | -2.56% | 
31 | CCCCN(CCCC)CC(O)c1cc(Cl)cc2c1-c1ccc(Cl)cc1/C2=C/c1ccc(Cl)cc1 (configuration not stated) |  | 0.005 µM (active)
32 | CC(=O)Oc1ccc(C2(c3ccc(OC(C)=O)cc3)C(=O)Nc3ccccc32)cc1 |  | inactive
33 | CN1CCN(C2Cc3ccccc3Sc3ccc(Cl)cc32)CC1 (configuration not stated) | -27.7% | 
34 | Cc1c(O)cccc1C(=O)N[C@@H](CSc1ccccc1)[C@H](O)CN1C[C@H]2CCCC[C@H]2C[C@H]1C(=O)NC(C)(C)C |  | 10 µM (active)
35 | O=C1NC(=O)[C@@]2(CCOc3ccc(F)cc32)N1 | 2.14% | 

Each compound was assayed on PAD in the same assay as above. Settings: P. falciparum in erythrocytes, SYBR Green DNA, 72 h; series mostly up to 28.7 µM; activity, negative = inhibition: at the top concentration.
Procedure, shortened: as §1

Row | SMILES | activity, negative = inhibition | Potency
36 | C[C@](N)(Cc1ccc(O)cc1)C(=O)O | 14.3% | 
37 | CC(=O)c1ccc2c(c1)N(CCCN(C)C)c1ccccc1S2 | -10.3% [at 12.8 µM] | 
38 | CSc1ccc2c(c1)N(CCC1CCCCN1C)c1ccccc1S2 (configuration not stated) |  | 8.91 µM (active)
39 | CCCn1cnc2c1c(=O)n(CCCCC(C)=O)c(=O)n2C | 0.364% | 
40 | CCN(CC)CCSC(=O)C(c1ccccc1)c1ccccc1 |  | inactive
41 | CCN(CC)CCNC(=O)c1c(C)[nH]c(/C=C2\C(=O)Nc3ccc(F)cc32)c1C |  | 5.01 µM (active)
42 | CNCCCC1c2ccccc2C=Cc2ccccc21 | -14.6% [at 12.8 µM] | 
43 | CC1=C(CC(=O)O)c2cc(F)ccc2/C1=C\c1ccc(S(C)=O)cc1 (configuration not stated) | 1.84% | 
44 | CC(CN1c2ccccc2Sc2ccccc21)N(C)C (configuration not stated) | 18.5% | 
45 | COCCOC(=O)C1=C(C)NC(C)=C(C(=O)OC/C=C/c2ccccc2)C1c1cccc([N+](=O)[O-])c1 (configuration not stated) |  | 8.91 µM (active)
46 | CN(C)CCCN1c2ccccc2Sc2ccc(Cl)cc21 |  | 10 µM (active)
47 | C=Cc1c(C)c2cc3[nH]c(cc4nc(cc5nc(cc1[nH]2)C(C)=C5CCC(=O)O)C(CCC(=O)O)=C4C)c(C)c3C=C | 0.391% | 
48 | CN(C)CCN(Cc1ccccc1)c1ccccn1 | -23.4% | 
49 | OCc1cc(C(O)CNCCCCCCOCCCCc2ccccc2)ccc1O (configuration not stated) | -6.59% | 
50 | O=C(O)CN1C(=O)c2cccc3cccc(c23)C1=O | 12.7% | 
51 | COC(=O)C1=C(C)NC(C)=C(C(=O)OC)C1c1ccccc1[N+](=O)[O-] | -11.9% | 
52 | CC1=C(/C=C/C(C)=C/C=C/C(C)=C/C(=O)O)C(C)(C)CCC1 | -3.07% | 
53 | CCCCN(CCCC)CC(O)c1cc(Cl)cc2c1-c1ccc(Cl)cc1/C2=C/c1ccc(Cl)cc1 (configuration not stated) |  | 0.0056 µM (active)
54 | CC(=O)Oc1ccc(C2(c3ccc(OC(C)=O)cc3)C(=O)Nc3ccccc32)cc1 |  | inactive
55 | CN1CCCCC1CCN1c2ccccc2Sc2ccc(S(C)=O)cc21 (configuration not stated) | -27% | 
56 | Cc1c(O)cccc1C(=O)N[C@@H](CSc1ccccc1)[C@H](O)CN1C[C@H]2CCCC[C@H]2C[C@H]1C(=O)NC(C)(C)C |  | 10 µM (active)
57 | O=C1NC(=O)[C@@]2(CCOc3ccc(F)cc32)N1 | 0.984% | 
